# Test results from PubChem BioAssay (NCATS).
# Several values for one entry are separate records, joined by “and”; a condition that tells them apart may be missing. Identical values can stand only once. Activity calls are given as the source filed them. Entries that show only a call come without a potency. Unless noted, calls follow the shape of the full dose curve.
# How the values were obtained:
# [1] = biological target: Cytochrome P450 3A4 (Homo sapiens) (UniProt P08684); assay: qHTS Assay for Inhibitors and Substrates of Cytochrome P450 3A4 (AID 884; active = well fitted curve in the direction sought with a large enough effect; inconclusive = small, poorly fitted or top-dose-only effect, or another doubt; inactive = no such curve, though single readings can be large; an effect the other way counts as inactive or inconclusive; also: series mostly up to about 57 µM; nearly all actives have a fitted effect of over 50% in size)
# Summary of the method: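 Luminescent readout of luciferin produced by CYP3A4 (20 nM) dealkylation of Luciferin-PPXE, 25 uM (its KM). NADPH-driven reaction ran 60 min at RT after 10 min compound preincubation; data scaled to 57 uM ketoconazole as 100% inhibition.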
# [2] = biological target: Estrogen receptor (Homo sapiens) (UniProt P03372); assay: qHTS assay for small molecule antagonists of estrogen receptor alpha signaling (AID 588513; active = well fitted curve in the direction sought with a large enough effect in the signal ratio, with a control signal flat, not every such curve was filed as active; inconclusive = small, poorly fitted or top-dose-only effect, or effect the other way, or a change in a side signal; inactive = no such curve, though single readings can be large or run the other way; the % refers to the signal ratio; also: potency is read from the fitted curve at half-maximal effect)
# Summary of the method: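 Antagonist-mode qHTS in ER-alpha-UAS-bla HEK 293 cells: compound titration, 0.5nM estradiol for 18 h, CCF4 fluorescence, Hill-derived IC50.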
# [3] = biological target: Estrogen receptor (Homo sapiens) (UniProt P03372); assay: qHTS assay for small molecule agonists of estrogen receptor alpha signaling (AID 588514); also: nearly all actives have a fitted effect of over 70% in size
# Summary of the method: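 EC50 and efficacy came from Hill fits of beta-lactamase reporter signal (CCF4 dye, 2 h at room temperature) scaled between DMSO and 20 nM 17-beta-estradiol. Agonist mode: HEK293 ER-alpha-UAS-bla cells in charcoal/dextran-stripped serum medium, 18 h compound exposure at 37 C.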
# [4] = biological target: Glucocorticoid receptor (Homo sapiens) (UniProt P04150); assay: qHTS assay for small molecule agonists of glucocorticoid receptor signaling (AID 588532; active = well fitted curve in the direction sought with a large enough effect in the signal ratio, with a control signal flat; inconclusive = small, poorly fitted or top-dose-only effect, or a change in a side signal; inactive = no such curve, though single readings can be large or run the other way; the % refers to the signal ratio); settings: HeLa MMTV-bla, beta-lactamase ratio, agonist, 18 h; stronger effect = higher value; percent of dexamethasone control, DMSO zero
# Summary of the method: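 Stimulation of a glucocorticoid response element-driven beta-lactamase gene was measured in HeLa cells. Responses were scaled between DMSO basal and 0.1 uM dexamethasone, then fitted for half-maximal stimulation.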
# [5] = biological target: Glucocorticoid receptor (Homo sapiens) (UniProt P04150); assay: qHTS assay for small molecule antagonists of glucocorticoid receptor signaling (AID 588533; active = well fitted inhibition curve with a large enough effect in the signal ratio, with a control signal flat, not every such curve was filed as active; inconclusive = small, poorly fitted or top-dose-only effect, or effect the other way, or a change in a side signal; the % refers to the signal ratio;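 also: cells stimulated with 2 nM dexamethasone as agonist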; also: potency is read from the fitted curve at half-maximal effect)
# Summary of the method: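 Antagonist-mode qHTS: compound titrations added to GRE-bla HeLa cells, then dexamethasone 2 nM final; 18 h, 37 C. CCF4 FRET fluorescence normalized to dexamethasone and DMSO; IC50 from Hill fit.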
# [6] = biological target: Peroxisome proliferator-activated receptor gamma (Homo sapiens) (UniProt P37231); assay: qHTS assay for small molecule agonists of peroxisome proliferator-activated receptor gamma signaling (AID 588536; active = well fitted curve in the direction sought with a large enough effect in the signal ratio, with a control signal flat, not every such curve was filed as active; inconclusive = small, poorly fitted or top-dose-only effect, or effect the other way, or a change in a side signal; inactive = no such curve, though single readings can be large or run the other way; the % refers to the signal ratio)
# Summary of the method: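 Cells were plated and held 6–6.5 h at 37 C, then compounds were added as a titration series. After a further 16 h, CCF4 dye was loaded for 2 h at room temperature and emission at 460/530 nm recorded.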
# [7] = biological target: Vitamin D3 receptor (Homo sapiens) (UniProt P11473); assay: qHTS assay for small molecule antagonists of vitamin D receptor signaling (AID 588541);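 also: receptor activated by calcitriol during compound treatment; series mostly up to about 77 µM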
# Summary of the method: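 VDR-UAS-bla HEK293T cells (2000/well, 2% charcoal-stripped FBS) were treated with titrated compounds plus 1-alpha,25-dihydroxyvitamin D3 (50 nM or 3 nM final) for 16 h at 37 C. CCF4 beta-lactamase fluorescence was read; Hill fits gave IC50.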
# [8] = biological target: Vitamin D3 receptor (Homo sapiens) (UniProt P11473); assay: qHTS assay for small molecule agonists of vitamin D receptor signaling (AID 588543)
# Summary of the method: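 Measured: β-lactamase reporter activity (CCF4, 405 nm excitation, 460/530 nm emission) in HEK293T VDR-UAS-bla cells after 16 h compound exposure at 37 °C. Normalization against 50 nM 1α,25-dihydroxyvitamin D3 and DMSO; Hill-fit EC50.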
# [9] = qHTS assay for small molecule agonists of retinoid X receptor alpha signaling (AID 588544); settings: HEK293T RXRa-UAS-bla, beta-lactamase reporter, 18 h; 530 nm emission
# [10] = biological target: Retinoic acid receptor RXR-alpha (Homo sapiens) (UniProt P19793); assay: as above
# [11] = biological target: Thyroid hormone receptor beta (Homo sapiens) (UniProt P10828); assay: qHTS assay for small molecule agonists of thyroid hormone receptor beta signaling (AID 588545)
# Summary of the method: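 Cells (2500/well) were seeded, incubated 4 hrs at 37 C, dosed with a compound series, incubated 18 hrs, loaded with CCF4 dye for 2 hrs at RT, then read for fluorescence. Data were scaled between DMSO (0%) and 10 nM T3 (100%).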
# [12] = biological target: Thyroid hormone receptor beta (Homo sapiens) (UniProt P10828); assay: qHTS assay for small molecule antagonists of thyroid hormone receptor beta signaling (AID 588547; active = well fitted inhibition curve with a large enough effect in the signal ratio, with a control signal flat, not every such curve was filed as active; inconclusive = small, poorly fitted or top-dose-only effect, or effect the other way, or a change in a side signal; the % refers to the signal ratio;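 also: cells stimulated with 0.4 nM T3 agonist during compound exposure; series mostly up to about 77 µM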); settings: TR-UAS-bla HEK293, beta-lactamase ratio, antagonist mode, 18 h
# Summary of the method: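 TR-UAS-bla GripTite HEK293 cells in 2% charcoal/dextran FBS medium were preincubated 4 h at 37 C, given compound (0.59 nM to 92 uM) plus 0.4 nM T3 (final) for 18 h, then CCF4 for 2 h at RT; Hill fit gave IC50.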
# [13] = qHTS assay for small molecule agonists of the antioxidant response element (ARE) signaling pathway (AID 651741; active = well fitted activation curve with a large enough effect in the signal ratio; inconclusive = small, poorly fitted or top-dose-only effect, or effect the other way, or a change in a side signal; the % refers to the signal ratio; also: potency is read from the fitted curve at half-maximal effect)
# Summary of the method: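 Reporter: beta-lactamase under ARE, stably in HepG2. Exposure: 16 h, 37 C, compounds delivered in DMSO by pin tool after 5 h cell preincubation. Readout: FRET substrate fluorescence after 2 h at RT.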
# [14] = qHTS assay for small molecule activators of the p53 signaling pathway (AID 651743; active = well fitted activation curve with a large enough effect in the signal ratio, not every such curve was filed as active; inconclusive = small, poorly fitted or top-dose-only effect, or a change in a side signal; the % refers to the signal ratio; also: series mostly up to about 92 µM); settings: HCT-116 p53RE-bla, beta-lactamase FRET ratio, 16 h; activation: stronger effect = higher value
# Summary of the method: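 Agonist-mode quantitative HTS in HCT-116 cells carrying a p53-response-element beta-lactamase reporter; 16 h compound treatment at 37 C, then FRET substrate loading for 2 h at room temperature and fluorescence read.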
# [15] = qHTS assay for small molecule disruptors of the mitochondrial membrane potential - 1 hr assay (AID 651754); also: nearly all actives have a fitted effect of over 35% in size
# Summary of the method: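 Mitochondrial potential in living HepG2 cells after 1 hr compound treatment at 37C was read with Mito-MPS dye added for a further 30 min. Red aggregate and green monomer fluorescence were measured; loss of potential leaves dye as cytoplasmic monomers.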
# [16] = biological target: Nuclear receptor ROR-gamma (Homo sapiens) (UniProt P51449); assay: qHTS assay for small molecule antagonists of the retinoid-related orphan receptor gamma (ROR-gamma) signaling pathway (AID 651802; active = well fitted curve in the direction sought with a large enough effect; inconclusive = small, poorly fitted or top-dose-only effect, or another doubt; inactive = no such curve, though single readings can be large; an effect the other way counts as inactive or inconclusive; also: nearly all actives have a fitted effect of over 60% in size; also: potency is read from the fitted curve at half-maximal effect)
# Summary of the method: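 Luminescence (One-Glo, 30 min RT) measured 16 h after compound addition and doxycycline induction at 37C. Reporter: RORE-luciferase under TET-inducible ROR-gamma in CHO cells.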
# [17] = qHTS assay for small molecule agonists of the antioxidant response element (ARE) signaling pathway measured by Nrf2-dependant transcriptional activity (AID 720636; active = well fitted curve in the direction sought with a large enough effect in the repeat runs; inconclusive = weak or mixed curves; inactive = no such curve, though single readings can be large; an effect the other way counts as inactive or inconclusive; also: potency is read from the fitted curve at half-maximal effect)
# Summary of the method: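 Nrf2-dependent transcription read as ONE-Glo luciferase signal from ARE-luc HepG2 reporter cells after 16 hr compound treatment at 37 C, 5% CO2, in assay medium with 1% dialyzed FBS.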
# [18] = biological target: Nuclear receptor subfamily 1 group I member 2 (Rattus norvegicus) (UniProt Q9R1A7); assay: qHTS assay for small molecule activators of the rat pregnane X receptor (rPXR) signaling pathway (AID 651751; call rule not given here); settings: rPXR reporter cells, luciferase (One-Glo), 24 h
# [19] = qHTS assay for small molecule activators of the human pregnane X receptor (PXR) signaling pathway (AID 720659; call rule not given here)
# [20] = MultiTox-Fluor Cytotoxicity Assay - LYMP1-002 - Dead Cells (AID 960; active = well fitted curve in the direction sought with a large enough effect; inconclusive = small, poorly fitted or top-dose-only effect, or another doubt; inactive = no such curve, though single readings can be large; an effect the other way counts as inactive or inconclusive; also: nearly all actives have a fitted effect of over 60% in size; also: potency is read from the fitted curve at half-maximal effect)
# Summary of the method: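 Dead-cell fluorescence (Ex/Em 485/520) after 16 h compound exposure at 37 C of LYMP1-002 lymphoblastoid cells in complete medium; AC50 by Hill equation, with data scaled between DMSO and 15 uM tetraoctylammonium bromide.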
# Sequence of Nuclear receptor subfamily 1 group I member 2 (Rattus norvegicus) (Q9R1A7 whole entry, looked up): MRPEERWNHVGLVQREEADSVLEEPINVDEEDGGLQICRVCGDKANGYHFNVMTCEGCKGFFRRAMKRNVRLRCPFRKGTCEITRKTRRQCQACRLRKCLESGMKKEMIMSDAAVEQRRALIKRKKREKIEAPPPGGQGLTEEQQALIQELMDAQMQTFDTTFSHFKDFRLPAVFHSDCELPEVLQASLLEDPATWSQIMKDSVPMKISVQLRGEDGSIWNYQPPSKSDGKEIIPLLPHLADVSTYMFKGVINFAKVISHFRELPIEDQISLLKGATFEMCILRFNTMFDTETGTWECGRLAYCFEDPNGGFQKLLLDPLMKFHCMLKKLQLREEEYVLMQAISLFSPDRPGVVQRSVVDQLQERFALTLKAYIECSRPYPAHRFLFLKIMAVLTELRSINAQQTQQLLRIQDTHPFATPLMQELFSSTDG
# Sequence of Thyroid hormone receptor beta (Homo sapiens) (P10828 whole entry, looked up): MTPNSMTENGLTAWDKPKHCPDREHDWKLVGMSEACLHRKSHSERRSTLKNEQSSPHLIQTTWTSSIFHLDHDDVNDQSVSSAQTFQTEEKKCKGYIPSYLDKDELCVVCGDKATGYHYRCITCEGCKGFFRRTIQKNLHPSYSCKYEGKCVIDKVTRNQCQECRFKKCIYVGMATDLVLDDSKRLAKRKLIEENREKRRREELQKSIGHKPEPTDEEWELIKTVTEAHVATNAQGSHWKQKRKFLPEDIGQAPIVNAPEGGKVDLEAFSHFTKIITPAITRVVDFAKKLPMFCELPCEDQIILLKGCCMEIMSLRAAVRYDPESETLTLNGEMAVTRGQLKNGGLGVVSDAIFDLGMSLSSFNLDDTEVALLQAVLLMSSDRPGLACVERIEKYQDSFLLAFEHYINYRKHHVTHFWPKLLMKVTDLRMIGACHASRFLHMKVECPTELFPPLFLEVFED
# Sequence of Nuclear receptor ROR-gamma (Homo sapiens) (P51449 whole entry, looked up): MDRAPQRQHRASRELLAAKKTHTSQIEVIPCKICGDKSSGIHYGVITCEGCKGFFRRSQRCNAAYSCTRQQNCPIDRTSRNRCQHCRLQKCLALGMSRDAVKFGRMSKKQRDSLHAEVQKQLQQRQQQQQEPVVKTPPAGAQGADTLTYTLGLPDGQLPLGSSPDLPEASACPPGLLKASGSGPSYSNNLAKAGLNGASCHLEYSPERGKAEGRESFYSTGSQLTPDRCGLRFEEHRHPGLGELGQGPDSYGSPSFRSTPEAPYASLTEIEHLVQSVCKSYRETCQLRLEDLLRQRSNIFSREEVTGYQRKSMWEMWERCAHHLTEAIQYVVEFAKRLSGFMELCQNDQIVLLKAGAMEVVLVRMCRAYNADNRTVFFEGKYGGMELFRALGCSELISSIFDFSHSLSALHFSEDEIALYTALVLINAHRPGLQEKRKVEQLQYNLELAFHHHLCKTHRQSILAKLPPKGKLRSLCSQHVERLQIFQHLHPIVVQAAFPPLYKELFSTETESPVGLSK
# Sequence of Cytochrome P450 3A4 (Homo sapiens) (P08684 whole entry, looked up): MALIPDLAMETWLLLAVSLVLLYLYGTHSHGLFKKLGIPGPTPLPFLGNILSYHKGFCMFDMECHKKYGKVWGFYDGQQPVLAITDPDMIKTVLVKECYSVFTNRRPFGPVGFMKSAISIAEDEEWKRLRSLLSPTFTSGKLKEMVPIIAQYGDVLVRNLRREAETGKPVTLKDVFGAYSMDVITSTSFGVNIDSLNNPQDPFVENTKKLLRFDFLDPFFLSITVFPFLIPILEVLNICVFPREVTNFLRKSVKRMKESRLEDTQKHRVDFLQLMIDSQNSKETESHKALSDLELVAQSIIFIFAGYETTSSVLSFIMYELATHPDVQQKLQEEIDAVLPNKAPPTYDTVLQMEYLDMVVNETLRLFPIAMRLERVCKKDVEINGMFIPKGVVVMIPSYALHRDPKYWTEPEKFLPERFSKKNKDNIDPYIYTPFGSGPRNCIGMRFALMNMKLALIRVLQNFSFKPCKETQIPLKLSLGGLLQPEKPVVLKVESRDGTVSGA
# Sequence of Estrogen receptor (Homo sapiens) (P03372 whole entry, looked up): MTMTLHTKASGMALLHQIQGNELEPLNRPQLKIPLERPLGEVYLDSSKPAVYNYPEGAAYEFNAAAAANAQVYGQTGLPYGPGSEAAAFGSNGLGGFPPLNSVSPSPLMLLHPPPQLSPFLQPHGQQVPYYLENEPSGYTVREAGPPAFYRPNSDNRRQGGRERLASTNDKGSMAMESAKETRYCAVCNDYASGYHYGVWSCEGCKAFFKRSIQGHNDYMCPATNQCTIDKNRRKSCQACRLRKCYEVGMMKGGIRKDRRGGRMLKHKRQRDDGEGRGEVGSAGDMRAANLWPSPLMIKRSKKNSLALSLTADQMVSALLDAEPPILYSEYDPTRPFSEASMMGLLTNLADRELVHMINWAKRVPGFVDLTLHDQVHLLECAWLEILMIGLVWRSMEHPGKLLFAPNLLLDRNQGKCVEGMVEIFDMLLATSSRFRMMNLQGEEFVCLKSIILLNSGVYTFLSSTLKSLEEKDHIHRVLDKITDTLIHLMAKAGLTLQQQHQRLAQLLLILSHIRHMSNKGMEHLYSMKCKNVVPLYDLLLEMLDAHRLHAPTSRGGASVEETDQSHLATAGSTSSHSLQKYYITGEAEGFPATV
# Sequence of Glucocorticoid receptor (Homo sapiens) (P04150 whole entry, looked up): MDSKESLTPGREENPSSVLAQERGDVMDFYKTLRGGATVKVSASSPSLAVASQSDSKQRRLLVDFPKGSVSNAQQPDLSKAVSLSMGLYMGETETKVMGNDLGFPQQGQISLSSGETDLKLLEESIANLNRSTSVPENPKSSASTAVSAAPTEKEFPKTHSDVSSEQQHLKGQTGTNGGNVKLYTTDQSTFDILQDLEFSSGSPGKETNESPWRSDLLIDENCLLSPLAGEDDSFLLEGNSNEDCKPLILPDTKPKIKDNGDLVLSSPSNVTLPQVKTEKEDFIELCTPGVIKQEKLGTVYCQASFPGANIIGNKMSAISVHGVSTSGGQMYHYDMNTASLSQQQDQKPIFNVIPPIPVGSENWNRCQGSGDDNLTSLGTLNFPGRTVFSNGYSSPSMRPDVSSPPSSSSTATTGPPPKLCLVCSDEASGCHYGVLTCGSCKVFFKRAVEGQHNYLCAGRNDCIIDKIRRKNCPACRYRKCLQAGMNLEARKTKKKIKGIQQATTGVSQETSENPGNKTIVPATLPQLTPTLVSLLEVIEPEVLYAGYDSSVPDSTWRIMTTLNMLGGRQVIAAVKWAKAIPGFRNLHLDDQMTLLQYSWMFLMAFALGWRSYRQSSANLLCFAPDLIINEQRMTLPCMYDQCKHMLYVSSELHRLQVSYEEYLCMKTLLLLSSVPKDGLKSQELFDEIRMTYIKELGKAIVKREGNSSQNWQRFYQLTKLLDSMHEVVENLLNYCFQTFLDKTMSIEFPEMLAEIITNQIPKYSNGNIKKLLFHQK
# Sequence of Vitamin D3 receptor (Homo sapiens) (P11473 whole entry, looked up): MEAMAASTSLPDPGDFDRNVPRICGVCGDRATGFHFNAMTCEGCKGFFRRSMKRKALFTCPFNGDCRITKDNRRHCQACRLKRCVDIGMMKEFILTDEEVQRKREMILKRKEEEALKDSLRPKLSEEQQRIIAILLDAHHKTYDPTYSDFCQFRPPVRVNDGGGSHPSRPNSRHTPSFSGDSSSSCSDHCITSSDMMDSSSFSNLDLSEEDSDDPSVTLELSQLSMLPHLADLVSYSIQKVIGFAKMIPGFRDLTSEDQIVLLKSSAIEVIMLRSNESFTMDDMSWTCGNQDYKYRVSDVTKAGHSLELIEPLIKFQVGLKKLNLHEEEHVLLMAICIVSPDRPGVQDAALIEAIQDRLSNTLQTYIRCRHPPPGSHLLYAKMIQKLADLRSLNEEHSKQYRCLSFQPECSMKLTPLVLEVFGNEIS
# Sequence of Retinoic acid receptor RXR-alpha (Homo sapiens) (P19793 whole entry, looked up): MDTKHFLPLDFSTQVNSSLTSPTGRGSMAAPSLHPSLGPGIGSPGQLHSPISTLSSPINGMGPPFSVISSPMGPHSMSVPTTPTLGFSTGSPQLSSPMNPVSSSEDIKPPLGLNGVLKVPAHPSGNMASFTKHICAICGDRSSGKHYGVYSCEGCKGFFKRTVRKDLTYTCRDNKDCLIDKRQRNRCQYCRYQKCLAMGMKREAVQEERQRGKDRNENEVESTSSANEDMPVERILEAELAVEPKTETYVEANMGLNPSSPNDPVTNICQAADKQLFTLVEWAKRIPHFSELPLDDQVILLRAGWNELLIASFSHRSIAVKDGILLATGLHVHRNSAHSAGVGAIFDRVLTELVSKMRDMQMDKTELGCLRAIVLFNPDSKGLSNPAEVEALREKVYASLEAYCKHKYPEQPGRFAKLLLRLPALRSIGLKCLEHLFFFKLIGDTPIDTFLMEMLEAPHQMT
# Sequence of Peroxisome proliferator-activated receptor gamma (Homo sapiens) (P37231 whole entry, looked up): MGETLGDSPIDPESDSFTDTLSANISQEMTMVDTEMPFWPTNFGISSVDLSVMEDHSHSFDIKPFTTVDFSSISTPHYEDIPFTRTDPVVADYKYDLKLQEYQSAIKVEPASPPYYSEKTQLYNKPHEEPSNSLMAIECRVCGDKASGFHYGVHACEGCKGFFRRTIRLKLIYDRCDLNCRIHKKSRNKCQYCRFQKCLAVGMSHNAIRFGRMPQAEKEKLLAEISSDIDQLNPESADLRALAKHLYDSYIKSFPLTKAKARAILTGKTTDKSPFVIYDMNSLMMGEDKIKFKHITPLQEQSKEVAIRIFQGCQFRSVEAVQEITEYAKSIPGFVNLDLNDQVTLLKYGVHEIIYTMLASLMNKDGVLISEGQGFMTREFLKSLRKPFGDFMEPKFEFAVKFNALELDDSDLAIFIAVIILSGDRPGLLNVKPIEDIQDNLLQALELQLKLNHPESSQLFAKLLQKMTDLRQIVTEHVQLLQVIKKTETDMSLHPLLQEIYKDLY
Structure (SMILES),Potency [1],Potency [2],Potency [3],activation [4],Potency [5],outcome [6],outcome [7],outcome [8],max response [9],outcome [10],outcome [11],activity change % (negative = inhibition) [12],Potency [13],activation [14],Potency [15],Potency [16],Potency [17],max response [18],outcome [19],Potency [20]
CCO,inactive,inactive,inactive,-4.6% (inactive),inactive,inactive,inactive,inactive,1.82%,inactive,inactive,-1.42% (inactive),inactive,-1.86% (inactive),inactive,inactive,inactive,0.289% (inactive),inactive,
O=NO,inactive,,,,,inactive,inactive,inactive,-10.7% and -17.9%,inactive,inactive,-1.68% (inactive) and 1.18% (inactive),,,inactive,,inactive,3.2% (inactive) and 1.29% (inactive),inactive,inactive
C=CC(=O)OCCOCCOCCOCCOC(=O)C=C,inactive,39.8 µM [inconclusive] (active),,-5.18% (inactive),39.8 µM (active),,,inactive,,,inactive,,42.2 µM (active) and 37.6 µM (active),28.9% (inactive) and 15.6% (inactive),inactive,11.9 µM (active) and 21.1 µM (active),66.8 µM (active),,inactive,20 µM (active) and 25.1 µM (active)
COC(=O)c1ccc(C)cc1,inactive,inactive,,-15.8% (inactive),inactive,,inactive,inactive,8.76% and -8.45%,inactive,inactive,-22.1% (inactive) and -12.5% (inactive),inactive,2.24% (inactive) and -1.53% (inactive),inactive,inactive,inactive,1.84% (inactive) and -0.952% (inactive),inactive,
CCC(C)c1ccccc1O (centres undefined),inactive,,,-11.6% (inactive) and -11.3% (inactive) and 1.07% (inactive),inactive,inactive,inactive,inactive,-16.8% and -5.28% and 4.79%,inactive,inactive,-2.64% (inactive) and 0.537% (inactive),,,inactive,inactive,inactive,11.2% (inactive) and -2.55% (inactive) and 1.18% (inactive),inactive,inactive
O=C(O)c1ccc(O)cc1O,inactive,,,0.41% (inactive) and -0.627% (inactive),inactive,inactive,inactive,inactive,-5.03% and -19.7%,inactive,inactive,0.5% (inactive) and 23.9% (inactive),inactive,-0.261% (inactive) and 0.22% (inactive),inactive,inactive,inactive,10.9% (inactive) and 2.3% (inactive),inactive,inactive
CCCCCCCCCCCCCCC1CO1 (centres undefined),inactive,inactive,inactive,1.74% (inactive) and -2.57% (inactive),inactive,inactive,inactive,inactive,-14.5% and -12.1%,inactive,inactive,8.79% (inactive),inactive,0.526% (inactive) and -2.5% (inactive),,inactive,inactive,-5.5% (inactive) and 2.15% (inactive),inactive,
COc1ccc2nc(N)sc2c1,,inactive,inactive,-7.22% (inactive) and -9.63% (inactive),inactive,inactive,inactive,inactive,-6.78% and -2.22%,inactive,inactive,-0.575% (inactive) and 14.1% (inactive),54.5 µM (active),,inactive,inactive,,,,inactive
Cc1ccc([N+](=O)[O-])c(C)c1,inactive,inactive,inactive,-4.65% (inactive) and 0.746% (inactive),inactive,inactive,inactive,inactive,-5.33% and -0.658%,inactive,inactive,-7.14% (inactive) and -11% (inactive),inactive,0.814% (inactive) and -2.3% (inactive),inactive,inactive,inactive,3.04% (inactive) and -0.0498% (inactive),inactive,inactive
c1ccccc1,inactive,inactive,inactive,-2.25% (inactive) [middle of 4 runs],inactive,inactive,inactive,inactive,,,inactive,,inactive,0.891% (inactive) [middle of 4 runs],inactive,inactive,inactive,,,inactive
